Measurements taken from PubChem BioAssay (Tox21).
Values joined by “and” are separate entries in the source; they are usually repeats but may differ in a detail not shown here. Equal entries are not always repeated. A number with no mark means an inactive call. Inconclusive results are not listed. Where a call stands in place of a potency, no number is given. Active and inactive are the calls of the source. Calls come from the whole dose curve; as a rule, active = well fitted curve in the direction sought with a large enough effect in the repeat runs; inconclusive = weak or mixed curves; inactive = no such curve, though single readings can be large; an effect the other way counts as inactive or inconclusive.

Tests used:
[1] = Human pregnane X receptor (PXR) small molecule agonists, qHTS cell viability counter screen (AID 1346977); note: nearly all actives have a fitted effect of over 50% in size
Summary of the method: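 Fluorescence read-out (CellTiter-Fluor) of viability in PXR-Luc HepG2 cells, multiplexed with the luciferase agonist read. Compounds in DMSO added after 5hr plating; 24hr total exposure at 37C, 5% CO2.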

[2] = Caspase-3/7 induction in HepG2 cells by small molecules, qHTS assay (AID 1346978); note: nearly all actives have a fitted effect of over 15% in size
Summary of the method: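 Wild-type HepG2 cells (2,000/well) were settled 5 h at 37 C, 5% CO2, then exposed to compounds in DMSO for 17 h. Caspase-3/7 activity was read by luminescence 30 min after adding Caspase-Glo 3/7 reagent at room temperature.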

[3] = Caspase-3/7 induction in CHO-K1 cells by small molecules, qHTS cell viability counter screen (AID 1346979); note: nearly all actives have a fitted effect of over 35% in size
Summary of the method: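 CHO-K1 wt, 1,500 cells/well; 5hr pre-incubation 37C/5% CO2; compound pin transfer (DMSO); 16hr exposure; CellTiter-Fluor added, 1hr, fluorescence read.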

[4] = Caspase-3/7 induction in CHO-K1 cells by small molecules, qHTS assay (AID 1346980); note: nearly all actives have a fitted effect of over 15% in size
Summary of the method: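 Wild-type cells were seeded at 1,500 per well and settled 5 hr at 37 C, 5% CO2, then exposed to DMSO-dissolved compounds for 17 hr. Caspase-Glo 3/7 reagent was added, and luminescence was read after 30min at room temperature.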

[5] = Caspase-3/7 induction in HepG2 cells by small molecules, qHTS cell viability counter screen (AID 1346981); note: series mostly up to about 92 µM; nearly all actives have a fitted effect of over 30% in size
Summary of the method: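 After a 5-hr attachment period at 37 C and 5% CO2, wild-type HepG2 cells received compounds in DMSO. Sixteen hours later CellTiter-Fluor was dispensed and the fluorescent signal quantified after a further hour.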

[6] = target: Nuclear receptor subfamily 1 group I member 2 (Homo sapiens) (UniProt O75469); experiment: Human pregnane X receptor (PXR) small molecule agonists, qHTS assay (AID 1346982); note: nearly all actives have a fitted effect of over 35% in size; note: potency is the fitted concentration of half-maximal effect
Chain of Nuclear receptor subfamily 1 group I member 2 (Homo sapiens) (O75469 whole entry, looked up): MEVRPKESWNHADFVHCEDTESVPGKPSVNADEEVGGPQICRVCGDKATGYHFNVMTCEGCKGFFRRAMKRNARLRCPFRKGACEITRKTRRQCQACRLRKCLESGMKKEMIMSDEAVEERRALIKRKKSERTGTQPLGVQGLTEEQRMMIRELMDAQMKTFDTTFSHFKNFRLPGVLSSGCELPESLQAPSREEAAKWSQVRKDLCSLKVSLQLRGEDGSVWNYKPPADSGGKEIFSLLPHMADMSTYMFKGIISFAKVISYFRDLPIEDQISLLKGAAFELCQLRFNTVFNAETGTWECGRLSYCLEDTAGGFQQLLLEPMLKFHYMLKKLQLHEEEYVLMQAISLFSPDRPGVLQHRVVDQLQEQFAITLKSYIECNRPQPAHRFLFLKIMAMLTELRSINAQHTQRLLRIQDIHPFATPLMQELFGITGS
Summary of the method: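 Tox21 qHTS; PXR-Luc HepG2; compounds pinned from DMSO; 24 hr, 37 C; ONE-Glo luciferase detection, 30 min room temperature.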

[7] = target: Nuclear receptor subfamily 1 group I member 2 (Rattus norvegicus) (UniProt Q9R1A7); experiment: Rat pregnane X receptor (rPXR) activation by small molecules, qHTS assay (AID 1346983); conditions: rPXR luciferase reporter cells, One-Glo luminescence, 24 h; max activation: hits give high values; note: nearly all actives have a fitted effect of over 20% in size
Chain of Nuclear receptor subfamily 1 group I member 2 (Rattus norvegicus) (Q9R1A7 whole entry, looked up): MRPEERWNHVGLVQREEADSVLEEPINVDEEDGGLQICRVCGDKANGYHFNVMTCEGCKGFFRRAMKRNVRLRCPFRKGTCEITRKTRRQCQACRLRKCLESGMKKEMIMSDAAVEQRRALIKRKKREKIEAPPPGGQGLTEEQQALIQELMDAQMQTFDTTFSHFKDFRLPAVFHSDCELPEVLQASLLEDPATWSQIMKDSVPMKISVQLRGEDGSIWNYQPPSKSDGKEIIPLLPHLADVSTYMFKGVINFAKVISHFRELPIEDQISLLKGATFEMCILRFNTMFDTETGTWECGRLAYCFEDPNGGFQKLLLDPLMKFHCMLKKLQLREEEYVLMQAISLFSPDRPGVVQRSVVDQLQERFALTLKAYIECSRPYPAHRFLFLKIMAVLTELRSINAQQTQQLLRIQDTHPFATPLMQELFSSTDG
Summary of the method: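 Cell-based rPXR luciferase reporter assay, 2,000 cells per well, rested 5hr at 37 C before compound addition in DMSO, then 24 hr at 37 C. One-Glo reagent was added and luminescence read after 30 min at room temperature.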

[8] = target: Nuclear receptor subfamily 1 group I member 2 (Homo sapiens) (UniProt O75469); experiment: CYP3A4 induction through human pregnane X receptor (PXR) by small molecules, qHTS assay (AID 1346984); note: nearly all actives have a fitted effect of over 40% in size
Summary of the method: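 Cells (DPX-2; HepG2 with PXR element plus CYP3A4-promoter luciferase) settled 5hr, then were treated 24hr at 37C. A 3hr, 3uM-final Luciferin-IPA step preceded luminescence measurement with One-Glo.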

[9] = target: Nuclear receptor subfamily 1 group I member 2 (Homo sapiens) (UniProt O75469); experiment: Human pregnane X receptor (PXR) activation by small molecules, qHTS assay (AID 1346985); note: nearly all actives have a fitted effect of over 40% in size
Summary of the method: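 DPX-2 cells (HepG2 co-transfected with a PXR response element and a CYP3A4-promoter luciferase construct) were seeded at 2,000 per well, rested 5 hr at 37C, then exposed to DMSO-dissolved compounds for 24 hr. Activation was read as luciferase luminescence.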

[10] = target: Cytochrome P450 2D6 (Homo sapiens) (UniProt P10635); experiment: Cytochrome P450 Family 2 Subfamily D Member 6 (CYP2D6) small molecule antagonists: luciferase reporter qHTS assay (AID 1671196); note: nearly all actives have a fitted effect of over 50% in size; note: potency is the fitted concentration of half-maximal effect
Chain of Cytochrome P450 2D6 (Homo sapiens) (P10635 whole entry, looked up): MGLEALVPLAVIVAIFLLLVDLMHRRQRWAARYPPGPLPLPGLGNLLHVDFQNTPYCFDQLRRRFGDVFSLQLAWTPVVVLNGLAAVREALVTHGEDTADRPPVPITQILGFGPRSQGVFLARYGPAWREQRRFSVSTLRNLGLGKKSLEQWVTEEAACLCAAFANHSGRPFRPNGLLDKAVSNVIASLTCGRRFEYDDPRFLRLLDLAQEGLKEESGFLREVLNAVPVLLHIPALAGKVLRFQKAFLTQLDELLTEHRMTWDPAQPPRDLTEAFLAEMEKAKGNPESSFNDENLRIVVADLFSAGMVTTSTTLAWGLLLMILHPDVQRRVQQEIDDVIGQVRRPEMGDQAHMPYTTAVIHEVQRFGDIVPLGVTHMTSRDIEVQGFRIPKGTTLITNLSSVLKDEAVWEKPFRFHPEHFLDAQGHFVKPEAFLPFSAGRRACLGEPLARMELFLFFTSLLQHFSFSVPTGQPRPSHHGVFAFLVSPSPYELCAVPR
Summary of the method: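 Room-temperature luminescent CYP2D6 activity assay: compound preincubated 10 min with enzyme–substrate mix, NADPH-initiated reaction 1 h, detection reagent 20 min before reading.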

| Compound | Potency [1] | outcome [2] | Potency [3] | outcome [4] | Potency [5] | Potency [6] | max activation [7] | Potency [8] | Potency [9] | Potency [10] |
| --- | --- | --- | --- | --- | --- | --- | --- | --- | --- | --- |
| C[C@H]1C[C@H]2[C@@H]3CCC4=CC(=O)C=C[C@]4(C)[C@H]3C(=O)C[C@]2(C)[C@@]1(O)C(=O)CO | inactive | inactive | inactive | inactive | inactive |  |  |  |  |  |
| CC(=O)c1ccc2ccccc2c1 | inactive | inactive | inactive | inactive | inactive | inactive |  |  |  |  |
| CN(C)[C@@H]1C(=O)C(C(=O)NCN2CCCC2)=C(O)[C@@]2(O)C(=O)C3=C(O)c4c(O)cccc4[C@@](C)(O)C3C[C@@H]12 (some centres undefined) | inactive | inactive | inactive | inactive | inactive | inactive | 1.07% and -3.86% | inactive | inactive |  |
| Cc1c(N)c(=O)n(-c2ccccc2)n1C | inactive | inactive | inactive | inactive | inactive |  |  |  |  |  |
| NCCCC(N)(C(=O)O)C(F)F (centres undefined) | inactive | inactive | inactive | inactive | inactive |  |  |  |  |  |
| CC(C)(C)C(=O)c1ccccc1 | inactive | inactive | inactive | inactive | inactive | inactive |  |  |  | inactive |
| Cc1coc2ccccc2c1=O | inactive | inactive | inactive | inactive | inactive | inactive |  |  |  | inactive |
| COc1ccc2cc1Oc1cc3c(cc1OC)CC[N+](C)(C)[C@H]3Cc1ccc(cc1)Oc1c(OC)c(OC)cc3c1[C@@H](C2)[N+](C)(C)CC3 | inactive | inactive | inactive | inactive | inactive | inactive | 0.186% | inactive | inactive | inactive |
| CC(=O)Nc1ccc(OCC(O)CNC(C)C)cc1 (centres undefined) | inactive | inactive | inactive | inactive | inactive | inactive | 0.433% | inactive | inactive | inactive |
| Clc1cc(Cl)cc(Cl)c1 | inactive | inactive | inactive | inactive | inactive | inactive |  |  |  | inactive |
| CC[N+](C)(CC)CCOC(=O)C1c2ccccc2Oc2ccccc21 | inactive | inactive | inactive | inactive | inactive | inactive | 0.786% | inactive |  | 2.75 µM (active) |
| Cc1ncc(COP(=O)(O)O)c(C=O)c1O | inactive | inactive | inactive | inactive | inactive | inactive | -2.51% | inactive | inactive | inactive |
| COc1cccc(OC)c1C(=O)N[C@@H]1C(=O)N2[C@@H]1SC(C)(C)[C@@H]2C(=O)O | inactive | inactive | inactive | inactive | inactive | inactive | -1.79% | inactive | inactive | inactive |
| O=C1CCCCCCCCCCCCCCO1 | inactive | inactive | inactive | inactive | inactive | inactive |  |  |  | inactive |
| CO[C@@]1(NC(=O)C(C(=O)O)c2ccc(O)cc2)C(=O)N2C(C(=O)O)=C(CSc3nnnn3C)CO[C@@H]21 (some centres undefined) | inactive | inactive | inactive | inactive | inactive | inactive | -4.79% | inactive | inactive | inactive |
| NC(CCC(=O)O)C(=O)O (centres undefined) | inactive | inactive | inactive | inactive | inactive | inactive |  |  |  | 31 µM (active) |
| COc1cc(-c2ccc(=O)[nH]n2)ccc1OC(F)F | inactive | inactive | inactive | inactive | inactive | 4.73 µM (active) |  |  |  | 4.36 µM (active) |
| Cc1ccc(-c2ccccc2C#N)cc1 | inactive | inactive | inactive | inactive | inactive | inactive |  |  |  | inactive |
| N[C@H](C(=O)O)[C@@H](O)c1ccc(O)c(O)c1 | inactive | inactive | inactive | inactive | inactive | inactive | -4.66% | inactive | inactive | inactive |
| CC(=O)C1CCCCC1=O (centres undefined) | inactive | inactive | inactive | inactive | inactive | inactive |  |  |  | inactive |
| CCCCCCCCN1CCCC1=O | inactive | inactive | inactive | inactive | inactive | 24.3 µM (active) |  |  |  | inactive |
| CC(C)C1CCC(O)CC1 (centres undefined) | inactive | inactive | inactive | inactive | inactive | inactive |  |  |  | inactive |
| Cc1ccc(-c2ncc(Cl)cc2-c2ccc(S(C)(=O)=O)cc2)cn1 | inactive | inactive | inactive | inactive | inactive | inactive | 7.56% |  | inactive |  |
| CCN[C@H]1C[C@H](C)S(=O)(=O)c2sc(S(N)(=O)=O)cc21 | inactive | inactive | inactive | inactive | inactive | inactive | 0.198% | inactive | inactive | inactive |
| C[N+]1(C)[C@@H]2CC(OC(=O)[C@H](CO)c3ccccc3)C[C@H]1[C@@H]1O[C@@H]12 (some centres undefined) | inactive | inactive | inactive | inactive | inactive | inactive | -0.815% | inactive | inactive | inactive |
| C=CCCC(=O)O | inactive | inactive | inactive | inactive | inactive | inactive |  |  |  | inactive |
| CC(=O)Oc1cccc(C)c1 | inactive | inactive | inactive | inactive | inactive | inactive | -3.04% | inactive | inactive | inactive |
